Bioassay records deposited in PubChem by National Center for Advancing Translational Sciences (NCATS).
Hits are enriched below; roughly 2.4% of the tested compounds scored in any of these assays.
GLP-1R agonist = qHTS of GLP-1 Receptor Agonists; 0.007% of 380,000 active; Glucagon-like peptide 1 receptor (Homo sapiens), P43220; Potency, µM (doses to about 45.6 µM), for inactives: at the highest dose activation, most hits filed as activators; HEK293 GLP-1R CRE-luciferase, luminescence, 4-6 h; cells express a hypersensitive GLP-1R form; further: potency means the concentration at half of the fitted maximal effect; % of control where 0% means no effect
HEK293 tox = qHTS of GLP-1 Receptor Inverse Agonists: Cytotox Screen; 0.13% of 410,000 active; AID 624418, 2012; Potency, µM (doses to about 38.3 µM), for the others: top-dose activity change, negative = inhibition, most hits filed as inhibitors; HEK293 cAMP-luciferase reporter cells, luminescence, 24 h;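 further: loss of luciferase light is scored as toxicity; potency means the concentration at half of the fitted maximal effect; on the % scale 0 is the no-effect control and ±100 the full control effect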
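A 23 nL compound transfer followed 12 hours of cell culture at 37 deg C; exposure then lasted 24 hr. Luciferase assay detection reagent was dispensed and plates read for luminescence after a 12 min room-temperature wait.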
TRHR agonist = qHTS for Small Molecule Agonists and Allosteric Enhancers of Human TRH Receptor: Primary Screen for Agonists; Thyrotropin-releasing hormone receptor (Homo sapiens), P34981; TRHR cells, calcium flux fluo-8, FDSS agonist mode; activation, % at 2 µM; 0.18% of 360,000 active; in the data active means activation above about 30%; further: 0% is about no effect
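TRHR-expressing cells, plated overnight in medium with 10% serum, were loaded with fluo-8 calcium dye at room temperature. After a 10 s baseline, library compound was pin-added and calcium release was recorded kinetically (ex 480/em 530) as agonist response.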
TRHR enhancer = qHTS for Small Molecule Agonists and Allosteric Enhancers of Human TRH Receptor: Primary Screen for Enhancers; Thyrotropin-releasing hormone receptor (Homo sapiens), P34981; TRHR cells, fluo-8 calcium fluorescence, EC20 TRH enhancement; enhancement, % at 2 µM; 0.66% of 360,000 active; in the data active means enhancement above about 30%; further: 0% is about no effect
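Enhancer read-out: after compound pinning and an initial kinetic agonist-mode read, an EC20 of TRH (10 nM final) was injected and fluo-8 calcium signal (Ex 480/Em 530) followed at 1 s/cycle for 100 cycles in TRHR-expressing cells.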
PTHR1 agonist = qHTS for PTHR1 Agonists: Primary Screen; Parathyroid hormone/parathyroid hormone-related peptide receptor (Homo sapiens), Q03431; HEK293 GP2 PTHR1 cells, GloSensor cAMP luminescence, 1 h; Potency, µM (highest dose often 115 µM), inactives show top-dose activation, usual class: activators; 0.075% of 410,000 active; further: potency means the concentration at half of the fitted maximal effect; nearly all actives have a fitted effect of over 55% in size
Target sequence (Q03431 whole entry, looked up): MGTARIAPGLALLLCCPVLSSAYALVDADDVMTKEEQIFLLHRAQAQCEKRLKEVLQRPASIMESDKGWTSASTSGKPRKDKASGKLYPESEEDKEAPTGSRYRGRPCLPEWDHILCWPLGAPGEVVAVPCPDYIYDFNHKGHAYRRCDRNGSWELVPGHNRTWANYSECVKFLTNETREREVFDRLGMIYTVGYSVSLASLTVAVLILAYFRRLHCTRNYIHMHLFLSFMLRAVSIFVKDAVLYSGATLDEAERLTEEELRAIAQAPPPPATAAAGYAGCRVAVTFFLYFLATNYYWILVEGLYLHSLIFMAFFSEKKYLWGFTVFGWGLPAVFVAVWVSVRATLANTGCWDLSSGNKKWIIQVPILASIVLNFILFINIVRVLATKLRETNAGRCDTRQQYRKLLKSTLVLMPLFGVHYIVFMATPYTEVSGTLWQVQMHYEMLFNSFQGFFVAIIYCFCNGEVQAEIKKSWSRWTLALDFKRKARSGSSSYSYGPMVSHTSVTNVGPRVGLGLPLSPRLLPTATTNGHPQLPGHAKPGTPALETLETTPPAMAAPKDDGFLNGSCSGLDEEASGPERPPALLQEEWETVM
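HEK-293-derived GP2 cells expressing PTHR1 and a GloSensor cAMP reporter, 3,000/well, plated overnight, given luciferin plus IBMX (each 0.5 mM as added) for 1 h at 37 °C, then compound for 1 h at 37 °C. Luminescence was read after 15 min at room temperature.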
GLP1R inv ag = qHTS of GLP-1 Receptor Inverse Agonists (Inhibition Mode); Glucagon-like peptide 1 receptor (Homo sapiens), P43220; HEK293 GLP-1R CRE-luciferase, luminescence, 24 h; GLP-1R form is constitutively active; Potency, µM (highest dose often 38.3 µM), for inactives: at the top dose activity change, negative = inhibition, hits mostly inhibitors; 1.6% of 410,000 active; further: potency means the concentration at half of the fitted maximal effect; on the % scale 0 is the no-effect control and ±100 the full control effect; nearly all actives have a fitted effect of over 55% in size
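Inverse agonism was detected as reduced cAMP-driven luciferase luminescence after 24 h compound treatment. The cells were HEK293 clones expressing constitutively active human GLP-1R with the reporter. Reporter-only and GPR119 cell lines served as counterscreen controls.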
* hit, by the source's call; i = inactive; u = inconclusive; x = not tested or not shown; [ ] = dose if it differs, or a comment. Unless noted, the call rests on the fitted dose curve; in most records, active means well fitted curve in the direction sought with a large enough effect; inconclusive means small, poorly fitted or top-dose-only effect, or another doubt; inactive means no such curve, though single readings can be large; an effect the other way counts as inactive or inconclusive.

SMILES	GLP-1R agonist	HEK293 tox	TRHR agonist	TRHR enhancer	PTHR1 agonist	GLP1R inv ag
C[C@@H]1CN([C@H](C)CO)C(=O)c2c(c3ccccc3n2C)-c2ccccc2CO[C@H]1CN(C)Cc1ccc(C(F)(F)F)cc1	-3%	u	x	x	-25%	5µM*
COc1c(C)cc(C(=O)C2CCCN(Cc3cccc(C)n3)C2)cc1C (stereo unspecified)	-5%	-19%	0	-1	-2%	8.9µM*
CC[n+]1c(-c2ccccc2)c2cc(N)ccc2c2ccc(N)cc21	-30%	u	x	x	i	5.6µM*
Cc1cc[n+](Cc2ccccc2)cc1	8%	4%	0	-1	-24%	1%
CC(C)(C)c1csc(NC(=O)Nc2ccccc2)n1	29%	6%	1	4	-93%	10µM*
CCn1c(O)c(C=Nc2ccc(N3CCOCC3)cc2)c(=O)n(CC)c1=S	-7%	2%	32*	7	-7%[57.5 µM]	0%
O=C1NC(=O)C(=Cc2ccccc2OCCOc2ccc([N+](=O)[O-])cc2)C(=O)N1	6%	u	1	3	-36%	10µM*
COC(=O)c1ccc(Nc2cc(C)nc3ccc(C)cc23)cc1	5%	u	0	9	-34%	10µM*
CC1CN(c2nc(-c3ccc(Br)cc3)nnc2-c2ccccc2)CC(C)N1 (stereo unspecified)	5%	u	x	x	i	2.8µM*
CCCCC12CN3CC(C)(CN(C1)C3c1ccccn1)C2=O (stereo unspecified)	x	-2%	0	1	i	-3%
CCCN(CCC)c1nc(NC2CCN(C(=O)OCC)CC2)nc(OC)n1	8%	u	1	-4	-28%	2.8µM*
O=C(CNC(=O)OCc1ccccc1)NCC(=O)Nc1ccc(Br)cc1C(=O)c1ccccc1	4%	-2%	-2	8	-25%	1%
CCOC(=O)C1=C(Cn2cnc3ccccc32)NC(=O)NC1c1cc(C)ccc1C (stereo unspecified)	-6%	11µM*	0	14	i	u
O=C1CN=C(c2ccccc2Cl)c2cc(Br)ccc2N1	17%	-14%	x	x	i	-21%
CCN1C(=O)NC(=O)/C(=C/c2cc(C)n(-c3sc(C)c(C)c3C#N)c2C)C1=O	-4%	u	-1	12	i	u
COc1cccc(C(=O)N/N=C(/c2ccccc2)c2ccccn2)c1	-7%	u	0	-8	-4%	7.9µM*
O=P1(c2ccccc2)Nc2ccccc2N1c1ccccc1 (stereo unspecified)	5%	-1%	x	x	i	4.5µM*
COc1cccc(CN2CCN(C(=O)COc3ccc4ccccc4c3)CC2)c1	-2%	-17%	-1	9	-20%[57.5 µM]	11µM*
c1ccc(-c2ccc(-c3n(-c4ccccn4)c4ccccc4[n+]3-c3ccccn3)cc2)cc1	-1%	-17%	0	4	-40%	u
Cc1c(CN2CCC(CO)(CCOc3ccccc3)CC2)[nH]c2c(Cl)cccc12	10%	u	2	14	i	4.5µM*
Cc1ccc(N2C(=O)NC(=O)/C(=C\c3cc(C)n(-c4sc5c(c4C#N)CCCC5)c3C)C2=O)cc1	7%	-23%	1	-9	-14%	3.5µM*
O=C1C=C(c2c(O)ccc3ccccc23)c2ccccc2C1=O	-5%	10µM*	x	x	-34%	u
COc1cccc(N2C(=O)NC(=O)/C(=C/c3ccc([N+](=O)[O-])s3)C2=O)c1	1%	-9%	3	-5	-14%	11%
COOCC1(C(=O)OC)C[C@H](c2ccc(OC)cc2)N(Cc2ccccc2OC)[C@@H]1c1ccccc1C (stereo partly specified)	x	-8%	x	x	-31%	u
O=[N+]([O-])c1cc([N+](=O)[O-])c2ccccc2c1	-8%[96 µM]	x	x	x	x	x
SMILES	GLP-1R agonist	HEK293 tox	TRHR agonist	TRHR enhancer	PTHR1 agonist	GLP1R inv ag
C[C@]12CC[C@H](O)CC1=CCC1C2CC[C@@]2(C)C1C[C@@H](O)[C@@H]2O (stereo partly specified)	-15%	0%	x	x	i	12%
Cc1ccc(S(=O)(=O)N2CCC(C(=O)OCc3ccccc3)CC2)cc1C	13%	-11%	0	10	-76%	10µM*
COC(=O)C1=C(c2ccc(F)cc2OCc2ccccc2)C[C@@H]2CC[C@H]1N2C(=O)NCCOc1ccccc1	3%	0%	0	-4	-3%	u
ClCCN(CCCl)c1ccc(C2=NCCc3ccccc32)cc1	-3%	u	x	x	-26%	u
Cc1ccc(NP(=O)(Oc2ccccc2F)Oc2ccccc2F)cc1C	1%	-28%	1	0	i	u
Oc1c(Br)cc(Br)cc1Oc1ccc(Br)cc1Br	x	x	0	-2	x	x
CCOc1cccc(N2C(=O)/C(=C/c3ccco3)C(=O)NC2=S)c1	-7%	-6%	1	34*	-18%	-11%
COC(=O)C1C(O)C(C)C(O)C(C)/C=C\C=C(/C)C(=O)Nc2c(C)c(OC(C)=O)c3c(c2O)C(=O)C(C)=C2OCOC(=C23)/C(C)=C/C(C)(O)C(O)C(C)C1O (stereo unspecified)	-3%	-7%	-2	-2	i	-6%
Cc1ccc(C(=O)Nc2ccc(Cl)cc2C(=O)c2ccccc2)cc1	-4%	9%	x	x	-19%[57.5 µM]	-15%
COc1ccccc1CNc1nc(NCc2ccccc2OC)c2sccc2n1	-3%	u	x	x	-43%	11µM*
O=c1[nH]c2ccccc2n1C1CCN(Cc2ccc(-c3nc4ccccc4nc3-c3ccccc3)cc2)CC1	-2%	u	x	x	-45%	u
O=c1nc(/C=C/c2ccc(Cl)cc2Cl)cc(C(F)(F)F)[nH]1	-4%	-7%	0	-5	-32%	4µM*
C[C@H]1[C@@H]2Cc3ccc(O)cc3[C@]1(C)CCN2CCc1ccccc1	4%[96 µM]	x	x	x	x	x
COC(=O)C1=C(c2cccc(Cl)c2)C[C@@H]2CC[C@H]1N2C(=O)NCC1CC1	7%	15%	0	-11	-24%	-28%
